PubChem BioAssay (Tox21)
Results filed as inconclusive are left out. Where a call stands in place of a potency, no number is given. Unmarked numbers belong to inactive results. The source made the active and inactive calls. The call rests on the fitted dose curve.

Assay: p53 small molecule agonists, cell-based qHTS assay with human liver microsomes (AID 1963577);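 further: p53 response element beta-lactamase reporter cells with liver microsomes plus NADPH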
Conditions: HCT-116 p53RE-bla with human liver microsomes, ratio, 16 h; series mostly up to 66 µM
Source text: National Center for Advancing Translational Sciences [NCATS]
Division of Preclinical Innovation [DPI]
U.S. Environmental Protection Agency [EPA]
National Institutes of Environmental Health Sciences [NIEHS]
National Toxicology Program [NTP]
U.S. Food and Drug Administration [FDA]
p53, a tumor suppressor protein, is activated following cellular insult, including DNA damage and other cellular stresses. The activation of p53 regulates cell fate by inducing DNA repair, cell cycle arrest, apoptosis, or cellular senescence. The activation of p53, therefore, is a good indicator of DNA damage and other cellular stresses. […] The activation of the reporter gene under culture conditions can be detected by fluorescence intensity.
Tox21 Assay Protocol Summary:
The p53RE-bla cells were dispensed at 4,000cells/3ul/well in 1536-well black-clear bottom plates. After the assay plates were incubated at 37 C, 5% CO2 incubator for 5 hours, 23 nL of compounds dissolved in DMSO, positive controls or DMSO only was transferred to the assay plate. Following compound addition, 3 uL of human liver microsomes (XenoTech, Kansas City, KS) at final concentration of 0.5 mg/mL and 1uL of Beta-Nicotinamide adenine dinucleotide 2-phosphate (NADPH) at final concentration of 0.5 mg/mL were transferred to the assay plate. The plates were incubated at 37 C for 16 hours. 1 uL of LiveBLAzer detection mixture was added to each well and the plates were incubated at room temperature in the dark for 2 h.

Row | Structure (SMILES) | Potency | activation
1 | CS(=O)(=O)CCNCc1ccc(-c2ccc3ncnc(Nc4ccc(OCc5cccc(F)c5)c(Cl)c4)c3c2)o1 | inactive | 
2 | C[C@]12CCC(=O)C=C1[C@@H]1C[C@@H]1[C@H]1[C@@H]3[C@@H]4C[C@@H]4[C@@]4(CCC(=O)O4)[C@@]3(C)CC[C@@H]12 | inactive | 
3 | O=[N+]([O-])c1cc(N(CCO)CCO)ccc1NCCO | inactive | 
4 | CC1=C(/C=C/C(C)=C/C=C/C(C)=C/C=O)C(C)(C)CCC1 | inactive | 
5 | Oc1ccc2ccccc2c1 | inactive | 
6 | CN1C(=O)c2ccccc2C1=O | inactive | 
7 | CCCCC(CC)CNC(=O)CC(C)OC(=O)CCC(=O)O (stereo not given) | inactive | 
8 | CC(=O)Oc1ccc(C2(c3ccc(OC(C)=O)cc3)Oc3ccccc3NC2=O)cc1 | inactive | 
9 | CC(=O)S[C@@H]1CC2=CC(=O)CC[C@]2(C)[C@H]2CC[C@@]3(C)[C@@H](CC[C@@]34CCC(=O)O4)[C@H]12 | inactive | 
10 | OCCN1CCN(CCO)CC1 | inactive | 
11 | O=C(Nc1cccc([N+](=O)[O-])c1)c1cc2ccccc2cc1O | inactive | 
12 | CN1CCCN(C(c2ccccc2)c2ccc(Cl)cc2)CC1 (stereo not given) | inactive | 
13 | O=C(Cl)c1cc(C(=O)Cl)cc(C(=O)Cl)c1 | inactive | 
14 | C[C@@H](N)C(=O)O | inactive | 
15 | CCCCCCCCCCCCCCCCC(C(=O)O)C(O)(CC(=O)O)C(=O)O (stereo not given) | inactive | 
16 | O=C=NC1CCC(CC2CCC(N=C=O)CC2)CC1 (stereo not given) | inactive | 
17 | c1ccc(C[n+]2cccc3ccccc32)cc1 | inactive | 
18 | CCCC(=O)OC(C)(C)Cc1ccccc1 | inactive | 
19 | CC(=O)[O][Al] | inactive | 
20 | C=C(C)C(=O)OCC(O)COc1ccc(C(C)(C)c2ccc(OCC(O)COC(=O)C(=C)C)cc2)cc1 (stereo not given) | inactive | 

Row | Structure (SMILES) | Potency | activation
21 | Cc1cc(C)c(/C=C2\C(=O)Nc3ccccc32)[nH]1 | inactive | 
22 | O=C(Nc1ccc(C(=O)O)c(O)c1)c1ccccc1 | inactive | 
23 | O=C1NC(=O)C2CC=CCC12 (stereo not given) | inactive | 
24 | CCO/C=C1\N=C(c2ccccc2)OC1=O | inactive | 
25 | NC(=O)c1nc(-c2cccc(-c3cc(F)ccc3OCC(F)(F)C(F)(F)F)c2)n[nH]1 | inactive | 
26 | NC(N)=N/N=C/c1c(Cl)cccc1Cl | inactive | 
27 | CCCCCCCCNC(C)C(O)c1ccc(SC(C)C)cc1 (stereo not given) | inactive | 
28 | CC(=O)CC(=O)Nc1ccc(S(=O)(=O)O)cc1 | inactive | 
29 | COc1cc([C@@H]2c3cc4c(cc3[C@@H](O[C@@H]3O[C@@H]5CO[C@@H](C)O[C@H]5[C@H](O)[C@H]3O)[C@H]3COC(=O)[C@H]23)OCO4)cc(OC)c1O | inactive | 
30 | CN(C)c1ccc(N=Nc2ccccc2C(=O)O)cc1 | inactive | 
31 | CCCC(C)C(=O)O (stereo not given) | inactive | 
32 | O=C(NCC(O)CO)c1c(I)c(C(=O)NCC(O)CO)c(I)c(N(CCO)C(=O)CO)c1I (stereo not given) | inactive | 
33 | CCC1OCC(COc2ccc(Oc3ccccc3)cc2)O1 (stereo not given) | inactive | 
34 | CCCC(=O)OCC | inactive | 
35 | CN[C@H]1CC[C@@H](c2ccc(Cl)c(Cl)c2)c2ccccc21 | inactive | 
36 | CCCCCCCCCOC(=O)CCCCC(=O)OCCCCCCC | inactive | 
37 | CCN1/C(=C/C=C/c2sc3ccccc3[n+]2CC)Sc2ccccc21 |  | 15.3% [at 13.5 µM]
38 | CCc1ccc(C)cc1 | inactive | 
39 | O=C(O)c1ccccc1C(=O)OCc1ccccc1 | inactive | 
40 | CSc1c(Cl)c(Cl)c(Cl)c(Cl)c1Cl | inactive | 
